The list is not random: actives were taken first. Their share in the collection is about 3.5%.
JMJD2E inh – JMJD2E (human) inhibition; JMJD2E catalytic domain, FDH-coupled NADH fluorescence (FDH is formaldehyde dehydrogenase); Potency, µM (series often up to 57.1 µM), inactives show top-dose activity change, negative = inhibition, usual class: inhibitors; hit rate 1.6% among 230,000; active = well fitted inhibition curve with a large enough effect, not every such curve was filed as active; inconclusive = small, poorly fitted or top-dose-only effect, or another doubt; inactive = no such curve, though single readings can be large or run the other way;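 note: 0% = wells with enzyme and -100% = buffer wells without enzyme; nearly all actives have a fitted effect of over 50% in size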
Target sequence (B2RXH2 1-337 limits assumed): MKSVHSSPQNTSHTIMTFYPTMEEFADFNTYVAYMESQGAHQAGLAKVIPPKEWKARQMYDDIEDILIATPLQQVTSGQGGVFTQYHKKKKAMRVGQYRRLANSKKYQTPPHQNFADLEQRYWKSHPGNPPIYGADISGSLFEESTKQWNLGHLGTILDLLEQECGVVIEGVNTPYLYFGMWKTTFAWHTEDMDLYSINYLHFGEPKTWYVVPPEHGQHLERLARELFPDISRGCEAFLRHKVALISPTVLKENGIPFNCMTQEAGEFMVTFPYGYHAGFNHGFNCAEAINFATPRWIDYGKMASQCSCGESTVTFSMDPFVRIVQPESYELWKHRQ
TR SRC2 fluor cs – alters Texas Red total fluorescence, flagging assay interference; TRb/SRC2 Texas Red total fluorescence interference; Potency, µM (top dose mostly 106 µM), for the others: top-dose fluorescence change, negative = quenching; hit rate 0.29% among 280,000; AID 1479; active = well fitted curve in either direction with a large enough effect; inconclusive = small, poorly fitted or top-dose-only effect
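Flags fluorescent or light-absorbing compounds by total fluorescence, S + 2P, at 555 nm excitation and 632 nm emission. Mixture: 20 nM Texas Red SRC2 peptide, 0.6 uM human TRb LBD, 1 uM T3, 5% DMSO; compound exposure 5 h at ambient temperature.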
Tau fibril ThT – inhibitors of human tau fibril formation, thioflavin T binding. P10636. recombinant tau K18 P301L, heparin-induced fibrillization, ThT fluorescence. Potency, µM (top dose mostly 57.4 µM), inactives show top-dose activity, negative = inhibition, hits mostly inhibitors. hit rate 2.1% among 270,000; note: nearly all actives have a fitted effect of over 55% in size
Target sequence (P10636 561-689 P618L limits assumed): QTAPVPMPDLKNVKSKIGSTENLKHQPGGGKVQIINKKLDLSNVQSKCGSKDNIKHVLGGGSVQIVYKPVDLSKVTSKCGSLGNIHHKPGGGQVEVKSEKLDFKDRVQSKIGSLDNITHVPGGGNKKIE
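Heparin-induced fibrillization of the P301L-mutant K18 repeat-domain fragment of human tau was followed by ThT binding in quantitative high-throughput format.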
TRb-SRC2 inh – disrupts binding of human TR beta to SRC2 | TRbeta-SRC2 peptide binding, fluorescence polarization; receptor liganded with 1 µM T3 | Potency, µM (highest dose often 106 µM), for the others: at the top dose activity change, negative = inhibition, most hits filed as inhibitors | hit rate 0.065% among 280,000 | AID 1469;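 note: plate controls were bound peptide for no effect and peptide without receptor for full effect; nearly all actives have a fitted effect of over 50% in size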
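Fluorescence polarization of 20 nM Texas Red SRC2 peptide (20-aa NR interaction domain) bound to 0.6 uM human TRb ligand-binding domain, with 1 uM T3, after 5 hr at ambient temperature; inhibition seen as decreased polarization.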
Tau fluor cs – counter-screen for tau fibril formation inhibitors; hit rate 0.93% among 280,000; Potency, µM (series often up to 57.7 µM), for the others: top-dose activity change, negative = decrease; AID 1463; tau K18 P301L Alexa594 fluorescence, heparin fibrillization; note: nearly all actives have a fitted effect of over 55% in size
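Human tau K18 P301L (15 uM unlabeled, 0.24 uM Alexa 594-labeled) in 100 mM sodium acetate pH 7 with 20 uM heparin, 6 hr at 37 C. ThT 30 uM added, 1 hr ambient; Alexa 594 FP and total fluorescence read at 555/632 nm.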
Tau fibril FP – blocks human tau fibril formation measured by polarization. hit rate 0.39% among 280,000. K18 P301L tau heparin fibrillization, Alexa594 FP, 6 h. P10636. Potency, µM (doses to about 57.7 µM), for inactives: at the top dose activity, negative = inhibition, actives largely listed as inhibitors; note: nearly all actives have a fitted effect of over 55% in size
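Quantitative HTS format: compounds meet 15 uM recombinant K18 P301L tau and Alexa 594-tau tracer in 100 mM sodium acetate pH 7; 20 uM heparin triggers fibrillization at 37 C over 6 hr; FP gives the signal.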
Numbers without * were called inactive; ? = inconclusive; / = not tested or not shown; ! = not confirmed by another sample; [ ] = dose if it differs, or a comment. Unless noted, calls come from the whole dose curve; as a rule, active = well fitted curve in the direction sought with a large enough effect; inconclusive = small, poorly fitted or top-dose-only effect, or another doubt; inactive = no such curve, though single readings can be large; an effect the other way counts as inactive or inconclusive. Unless noted, % is set by controls: 0 for no effect and ±100 for the full control effect; potency is the fitted concentration of half-maximal effect.

SMILES	JMJD2E inh	TR SRC2 fluor cs	Tau fibril ThT	TRb-SRC2 inh	Tau fluor cs	Tau fibril FP
O=C1C=C(c2cccs2)CC(c2cccs2)C1n1cnc([N+](=O)[O-])c1 (stereo unspecified)	?	-4%	-22%	0%	-17%	-1%
FC(F)(F)c1cnc(C(c2ccccn2)c2ncn[nH]2)c(Cl)c1 (stereo unspecified)	25µM*	-2%	-6%	-3%	-1%	-5%
Cc1oc2cc([N+](=O)[O-])c(O)c([N+](=O)[O-])c2c1C(=O)c1ccc(Cl)cc1	-29%	-3%	18µM*	0%	-24%	1%
Cc1[nH]c2ccccc2c1C(=O)CN1CCN(C2CCCCC2)CC1	-9%	-3%	-9%	0%	-1%	7%
COc1cccc(NC(=O)Cn2c(=O)n(Cc3ccc(C(=O)NCc4ccc5c(c4)OCO5)cc3)c(=O)c3ccccc32)c1	/	5%	-1%	-4%	?	25µM*
O=[N+]([O-])c1cc(Cl)cc(/C=N/Nc2nc3ccccc3s2)c1O	?	-3%	11µM*	3%	25µM*[quencher]	-3%
C(=C\c1ccco1)/c1ccc2ccccc2n1	?	-8%	32µM*	-3%	-22%	?
O=C(Nc1ccc(N2CCN(C(=O)c3ccc(Cl)cc3)CC2)cc1)c1ccc([N+](=O)[O-])o1	1%	-2%	13µM*	-3%	?	4%
CCCCNC(=O)c1sc(=S)n(-c2ccccc2OC)c1N	-10%	3%	-10%	5%	-6%	3%
CCC(Sc1nccn1C)C(=O)Nc1nnc(C)s1 (stereo unspecified)	6%	0%	-9%	-14%	-4%	5%
O=C(N/N=C/c1ccc(F)cc1)c1ccc(Br)cc1	-3%	-6%	-23%	2%	-6%	1%
CCc1ccc(Nc2nnc(SCC(=O)N(C)C3CCS(=O)(=O)C3)s2)cc1 (stereo unspecified)	4%	-6%	-4%	0%	-19%	-5%
Cc1ccccc1NC(=O)c1sc2nc(-c3ccncc3)ccc2c1N	/	-7%	5µM*	0%	10µM*[quencher]	13%
COC1OC(CO)C(O)C(O)C1O (stereo unspecified)	7%	-1%	10%	10%	8%	7%
COc1ccc(N=Nc2c(N)n[nH]c2N)cc1	3%	1%	14µM*	-2%	-29%	1%
COc1ccccc1N1CCN(C(=O)c2ccc3c(c2)CCN3S(=O)(=O)c2ccccc2)CC1	/	0%	-1%	-3%	-2%	16%
O=[N+]([O-])c1ccc(O)c(/C=N/Nc2nc3ccccc3[nH]2)c1	?	-6%	8.9µM*	7%	?	5%
CCOC(=O)/C(C#N)=C\c1ccc(N2CCN(C/C=C/c3ccccc3)CC2)cc1	-12%	7%	?	-1%	-27%	-1%
CNC(=O)OCc1cccc(COC(=O)NC)n1	-4%	-1%	-1%	-19%	7%	6%
Cc1cc(S(=O)(=O)Nc2ccc(O)c(Sc3nc4ccccc4s3)c2)ccc1Cl	/	-2%	?	0%	10µM*[quencher]	?
O=C(CSc1nc2ccccc2c(=O)[nH]1)c1ccc(O)c(O)c1	25µM*	-7%	?	4%	1%	7%
Oc1c(Cl)cc(Cl)c2cccnc12	14µM*	-1%	?	-6%	-21%	-18%
O=C(NNC(=O)c1ccc(Cl)cc1Cl)c1ccncc1	8%	1%	-3%	1%	-4%	-5%
COc1cc(/C=C(\C#N)C(=O)N2CCOCC2)cc(Br)c1O	0%	3%	?	-4%	-20%	-10%
COc1ccc(-n2nc3ccc(NC(=O)COc4ccc(C)c(C)c4)cc3n2)cc1	/	3%	?	-3%	-10%	3%
SMILES	JMJD2E inh	TR SRC2 fluor cs	Tau fibril ThT	TRb-SRC2 inh	Tau fluor cs	Tau fibril FP
CCOC(=O)c1sc(Nc2nc3cc4c(cc3s2)OCO4)cc1C	?	0.32µM*[quencher]	?	2%	4.5µM*[quencher]	-2%
CC1(C)Cc2c(c(-c3ccco3)[nH]c(=O)c2C#N)CS1	?	?	?	45µM*	-14%	?
COc1ccc(-c2[nH]c3ccccc3c2SCCNC(=O)c2cc3ccccc3oc2=O)cc1	-12%	-2%	?	-2%	11µM*[quencher]	14%
CCOc1ccc(NC(=O)NCCN2CCN(c3cc(Cl)ccc3C)CC2)cc1	/	-1%	?	-1%	14µM*[quencher]	?
CC(C)(C)N/N=C/c1cc(Cl)cc([N+](=O)[O-])c1O	8%	0%	-4%	-3%	-8%	5%
O=C1c2ccccc2C(=O)c2c(O)ccc(O)c21	-15%	1%	?	-2%	-28%	?
Cc1cccc(NC(=O)C2CCN(S(=O)(=O)c3ccc4[nH]c5c(c4c3)CCCCC5)CC2)c1	/	0%	7%	0%	?	-4%
COc1cc(OC)cc(C(=O)Oc2ccc(/C=N/Nc3nc4ccccc4s3)cc2OC)c1	35µM*	-4%	?	4%	10µM*[quencher]	1%
Cc1c(N)c(C(C)(C)C)cc(C(C)(C)C)c1[N+](=O)[O-]	12%	-2%	-1%	6%	-16%	-12%
COc1cccc(C(=O)Nc2ccc(Cl)c(-c3nc4ccccc4[nH]3)c2)c1	/	6%	?	8%	?	25µM*
Cc1ccc(NC2=C/C(=N/S(=O)(=O)c3cccs3)c3ccccc3C2=O)cc1C	8%	5%	-6%	0%	-17%	5%
CC(Nc1cc(N2CCN(C(=O)C(C)(C)C)CC2)ccc1[N+](=O)[O-])c1ccccc1 (stereo unspecified)	?	-8%	?	2%	-16%	1%
COc1ccc(OC)c(NC(=O)Cn2c(=O)c3cccn3c3ccccc32)c1	/	-14%	?	5%	?	3.2µM*
O=C1c2ccccc2NC(c2ccc(-c3cccc([N+](=O)[O-])c3)o2)N1O (stereo unspecified)	?	0%	?	-1%	-22%	11%
CCc1ccc2c(c1)c1nc(C)sc1n2CC	-14%	-3%	25µM*	?	-26%	?

Screening results as filed in PubChem.
